The values that follow come from PubChem BioAssay (EPA / NIEHS).

Active and inactive are the calls of the source. The calls were made as follows: active = hit-call score of the fitted dose curve at least 0.9, where 1 is the maximum; inactive = score below 0.9.

Read-out in the first assay: Collagen III, COL3A1 (gene 1281)
As to the kind of experiment: BSK_hDFCGF_CollagenIII: BioMAP Diversity Plus: hDFCGF Assay for Collagen III Biomarker Activity (AID 2283056). The settings on record: primary human foreskin fibroblasts; actives raise or lower the signal. Put shortly: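 hDFCGF primary human dermal fibroblasts; 24 h chemical exposure; collagen III by ELISA; bidirectional curve fit vs DMSO baseline (gain or loss of signal).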
Regarding `O=S(=O)(O)CCC(F)(F)C(F)(F)C(F)(F)C(F)(F)C(F)(F)C(F)(F)F`, the outcome was inactive.
Regarding `FC(F)=C(F)C(F)(F)C(F)(F)C(F)(F)C(F)(F)C(F)(F)C(F)(F)F`, the result was inactive.
On the same count and under the same terms, the entry for `Cc1ccc(S(=O)(=O)NC(=O)NN2CCCCCC2)cc1` is “inactive”; for `NC(N)=O` it is “inactive”.
Consider `c1ccc2ncccc2c1`, for which the outcome was inactive.
Consider `C[C@@H](Oc1ccc(CNC(=O)c2cccnc2Oc2ccc3c(c2)OCO3)c(F)c1)C(=O)O`, for which the result was inactive.
With `CCOC(N)=O`, the result was inactive.

Read-out in a further assay: Epidermal growth factor receptor (EGFR), EGFR (gene 1956)
As to the kind of experiment: BSK_hDFCGF_EGFR: BioMAP Diversity Plus: hDFCGF Assay for Epidermal growth factor receptor (EGFR) Biomarker Activity (AID 2283057). Conditions: primary human foreskin fibroblasts; actives raise or lower the signal. Put shortly:
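Dosing human primary skin fibroblasts, then measuring surface EGFR by ELISA at 24 h, gives the endpoint; gains and losses relative to DMSO were fitted in both directions.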
`NC(=O)N1c2ccccc2C=Cc2ccccc21`: the result was inactive.
On to `CC(C)c1nnc2ccc(-c3ocnc3-c3cc(F)ccc3F)cn12`, for which the outcome was inactive.
Consider `NC(N)=O`, for which the result was inactive.
On to `CCCCCCCCN(C)C`, for which the result was inactive.
`FC(F)(F)C(F)(F)C(F)(F)C(F)(F)C(F)(F)C(F)(F)I`: the outcome was inactive.
With `O=S(=O)(O)c1ccc(N=Nc2c(O)ccc3cc(S(=O)(=O)O)ccc23)cc1`, the outcome was inactive.
On to `CCCCCCOC(=O)CC(CC(=O)OCCCCCC)(OC(=O)CCC)C(=O)OCCCCCC`, for which the outcome was inactive.
Turning to `Nc1ccn([C@@H]2O[C@H](CO)[C@@H](O)[C@@H]2O)c(=O)n1`, the outcome was inactive.
For `CCCCCCCCCCCCCCCCOS(=O)(=O)O`, the AC50 was 2460 nM (active).
For `O=c1[nH]cnc2c1ncn2[C@H]1CC[C@@H](CO)O1`, the outcome was inactive.
For `O=C(O)c1cccc(C(=O)O)c1`, the result was inactive.
Take `OC[C@H]1O[C@@H]2O[C@H]3[C@H](O)[C@@H](O)[C@@H](O[C@H]4[C@H](O)[C@@H](O)[C@@H](O[C@H]5[C@H](O)[C@@H](O)[C@@H](O[C@H]6[C@H](O)[C@@H](O)[C@@H](O[C@H]7[C@H](O)[C@@H](O)[C@@H](O[C@H]1[C@H](O)[C@H]2O)O[C@@H]7CO)O[C@@H]6CO)O[C@@H]5CO)O[C@@H]4CO)O[C@@H]3CO`: the result was inactive.

Read-out in another assay: Interleukin-8 (IL8), CXCL8 (gene 3576)
As to the kind of experiment: BSK_hDFCGF_IL8: BioMAP Diversity Plus: hDFCGF Assay for Interleukin-8 (IL8) Biomarker Activity (AID 2283058). The settings on record: primary human foreskin fibroblasts; actives raise or lower the signal. In short, it runs like this:
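ELISA read-out of IL-8 from primary human foreskin fibroblast cultures taken 24 h after dosing; values are bidirectional fits relative to DMSO vehicle.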
`CC(C)CC(C)O` (configuration not stated): the result was inactive.
For `CCN(CC)C(=S)SSC(=S)N(CC)CC`, the AC50 is 2810 nM (active).
For `FC(F)C(F)(F)COCC1CO1` (configuration not stated), the result was inactive.
Consider `OCCC(F)(F)C(F)(F)C(F)(F)C(F)(F)F`, for which the result was inactive.
Consider `CCCCN1C(=O)[C@@H]([C@H](O)C2CCCCC2)NC(=O)C12CCN(Cc1ccc(Oc3ccc(C(=O)O)cc3)cc1)CC2`, for which the result was inactive.
Same read-out and setting: the entry for `NC(=O)N1c2ccccc2C=Cc2ccccc21` is “inactive”; for `CC(C)c1nnc2ccc(-c3ocnc3-c3cc(F)ccc3F)cn12` it is “inactive”; for `O=S(=O)(O)CCC(F)(F)C(F)(F)C(F)(F)C(F)(F)C(F)(F)C(F)(F)F` it is “inactive”.
Same read-out and setting: then `FC(F)=C(F)C(F)(F)C(F)(F)C(F)(F)C(F)(F)C(F)(F)C(F)(F)F`, with “inactive”; and `Cc1ccc(S(=O)(=O)NC(=O)NN2CCCCCC2)cc1`, with “inactive”.
Same read-out and setting: the entry for `NC(N)=O` is “inactive”.
Regarding `CC[C@H](C)C(=O)O[C@H]1C[C@H](O)C=C2C=C[C@H](C)[C@H](CC[C@@H](O)C[C@@H](O)CC(=O)O)[C@H]21`, the outcome was inactive.
For the compound `CCCCCCCCN(C)C`, the outcome was inactive.
As for `FC(F)(F)C(F)(F)C(F)(F)C(F)(F)C(F)(F)C(F)(F)I`, the result was inactive.
On to `O=S(=O)(O)c1ccc(N=Nc2c(O)ccc3cc(S(=O)(=O)O)ccc23)cc1`, for which the outcome was inactive.
As for `CCCCCCOC(=O)CC(CC(=O)OCCCCCC)(OC(=O)CCC)C(=O)OCCCCCC`, the result was inactive.
Regarding `c1ccc2ncccc2c1`, the outcome was inactive.
`OC[C@H]1O[C@@](CO)(O[C@H]2O[C@H](CO)[C@@H](O)[C@H](O)[C@H]2O)[C@@H](O)[C@@H]1O`: the outcome was inactive.
`C[C@@H](Oc1ccc(CNC(=O)c2cccnc2Oc2ccc3c(c2)OCO3)c(F)c1)C(=O)O`: the result was inactive.
On the same count and under the same terms, the entry for `Nc1ccn([C@@H]2O[C@H](CO)[C@@H](O)[C@@H]2O)c(=O)n1` is “inactive”.
Turning to `CCCCCCCCCCCCCCCCOS(=O)(=O)O`, the AC50 is 15500 nM (active).
Consider `CC(C)CCCCCCOC(=O)C1CCCCC1C(=O)OCCCCCCC(C)C` (configuration not stated), for which the result was inactive.
In the case of `O=C(O)[C@H](O)[C@@H](O)C(=O)O`, the outcome was inactive.
For the compound `O=c1[nH]cnc2c1ncn2[C@H]1CC[C@@H](CO)O1`, the result was inactive.
On to `OCC(CO)(CO)CO`, for which the outcome was inactive.
`O=C(O)c1cccc(C(=O)O)c1`: the outcome was inactive.
The same measure, in the same setting: then `OC[C@H]1O[C@@H]2O[C@H]3[C@H](O)[C@@H](O)[C@@H](O[C@H]4[C@H](O)[C@@H](O)[C@@H](O[C@H]5[C@H](O)[C@@H](O)[C@@H](O[C@H]6[C@H](O)[C@@H](O)[C@@H](O[C@H]7[C@H](O)[C@@H](O)[C@@H](O[C@H]1[C@H](O)[C@H]2O)O[C@@H]7CO)O[C@@H]6CO)O[C@@H]5CO)O[C@@H]4CO)O[C@@H]3CO`, with “inactive”; and `CCOC(N)=O`, with “inactive”.
